This is a sample that favours compounds with a hit; in the whole collection about 7.3% have one here.
Tau fibril ThT: qHTS for Inhibitors of Tau Fibril Formation, Thioflavin T Binding; Microtubule-associated protein tau (Homo sapiens), P10636; recombinant tau K18 P301L, heparin-induced fibrillization, ThT fluorescence; Potency, µM (top dose mostly 57.4 µM), hits mostly inhibitors; hit rate 2.1% among 270,000; AID 1460, 2008; further: nearly all actives have a fitted effect of over 55% in size
Target sequence (P10636 561-689 P618L limits assumed): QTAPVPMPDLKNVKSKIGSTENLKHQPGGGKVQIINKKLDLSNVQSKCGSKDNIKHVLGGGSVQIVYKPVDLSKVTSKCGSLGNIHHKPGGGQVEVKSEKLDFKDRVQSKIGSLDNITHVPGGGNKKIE
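Aggregation was driven by heparin (20 uM final) acting on recombinant tau […] bearing P301L in 100 mM sodium acetate pH 7; fibrils were detected with Thioflavin T.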
Gal4-VP16 FLuc: VP16 counterscreen qHTS for inhibitors of ROR gamma transcriptional activity. Drosophila S2 Gal4-VP16 UAS-luciferase, luminescence, 20 h. Potency, µM (titrated, usually from 53.6 µM), hits mostly inhibitors. hit rate 3.5% among 310,000. AID 2546, 2010;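 further: Gal4-VP16 expression switched on by copper sulfate through the metallothionein promoter; nearly all actives have a fitted effect of over 50% in size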
Tau fluor counter: Counterscreen qHTS for Inhibitors of Tau Fibril Formation, Fluorescence Polarization; tau K18 P301L Alexa594 fluorescence, heparin fibrillization; Potency, µM (top dose mostly 57.7 µM); hit rate 0.93% among 280,000; AID 1463, 2008; further: nearly all actives have a fitted effect of over 55% in size
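Human tau K18 P301L (15 uM unlabeled, 0.24 uM Alexa 594-labeled) in 100 mM sodium acetate pH 7 with 20 uM heparin, 6 hr at 37 C. ThT 30 uM added, 1 hr ambient; Alexa 594 FP and total fluorescence read at 555/632 nm.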
RORgamma inh: qHTS for inhibitors of ROR gamma transcriptional activity; AID 2551, 2010; Nuclear receptor ROR-gamma (Mus musculus), P51450; hit rate 5.4% among 310,000; Drosophila S2 Gal4-RORgamma UAS-luciferase reporter, 20 h; Potency, µM (highest dose often 53.6 µM), most hits filed as inhibitors; further: nearly all actives have a fitted effect of over 60% in size
Target sequence (P51450 whole entry, looked up, the tested form may be a part): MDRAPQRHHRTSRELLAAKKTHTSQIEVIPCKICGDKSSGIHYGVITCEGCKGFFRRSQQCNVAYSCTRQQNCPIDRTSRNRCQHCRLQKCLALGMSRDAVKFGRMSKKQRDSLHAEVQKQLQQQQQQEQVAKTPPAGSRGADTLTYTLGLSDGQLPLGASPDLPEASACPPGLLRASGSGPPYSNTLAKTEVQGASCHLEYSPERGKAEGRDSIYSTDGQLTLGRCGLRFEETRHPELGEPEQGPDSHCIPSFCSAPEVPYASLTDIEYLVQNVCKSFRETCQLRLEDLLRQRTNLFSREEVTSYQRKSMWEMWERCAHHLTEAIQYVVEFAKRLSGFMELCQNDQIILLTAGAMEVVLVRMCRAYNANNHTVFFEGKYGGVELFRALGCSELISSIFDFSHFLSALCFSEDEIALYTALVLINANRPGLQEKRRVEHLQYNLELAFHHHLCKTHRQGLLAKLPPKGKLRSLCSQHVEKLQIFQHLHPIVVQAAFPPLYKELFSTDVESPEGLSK
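Compounds are pin-transferred onto Drosophila Schneider cells expressing a copper-inducible Gal4–ROR gamma transactivation domain fusion. After 1 hr, copper sulfate is added to 700 uM final; luciferase is read 20 hr later.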
Tau FP inhib: qHTS for Inhibitors of Tau Fibril Formation, Fluorescence Polarization; Microtubule-associated protein tau (Homo sapiens), P10636; K18 P301L tau heparin fibrillization, Alexa594 FP, 6 h; Potency, µM (top dose mostly 57.7 µM), hits mostly inhibitors; hit rate 0.39% among 280,000; AID 1468, 2008; further: nearly all actives have a fitted effect of over 55% in size
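Human tau K18 […] P301L fragment, 15 uM unlabeled plus 0.24 uM Alexa 594-labeled tau (final), with compound and 20 uM heparin in 100 mM sodium acetate pH 7; 6 hr at 37 C, then Alexa 594 FP read.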
A number is an active result; - = inactive; ? = inconclusive; . = no result shown; [ ] = another dose, or the depositor's remark. The call rests on the fitted dose curve; in most records, active means well fitted curve in the direction sought with a large enough effect; inconclusive means small, poorly fitted or top-dose-only effect, or another doubt; inactive means no such curve, though single readings can be large; an effect the other way counts as inactive or inconclusive.

SMILES	Tau fibril ThT	Gal4-VP16 FLuc	Tau fluor counter	RORgamma inh	Tau FP inhib
CC(=O)c1ccccc1OCC(O)CN1CCN(CCN2C(=O)c3cccc4cccc(c34)C2=O)CC1 (centres undefined)	-	?	-	-	-
Cc1ccc(S(=O)(=O)NNC(=O)c2cccs2)c(C)c1	-	-	-	-	-
O=C(NCCc1ccccc1)c1ccc(CSc2nc3ccncc3n2Cc2ccccc2)cc1	-	.	-	.	-
CCOc1cc(/C=N/NC(=O)c2ccc(-c3csc(Nc4ccc(C)cc4)n3)cc2)ccc1OCC(=O)O	2.8µM	-	?	-	-
O=C1c2ccccc2C(=O)c2c(O)ccc(O)c21	?	-	-	-	?
Cc1cc(Cl)ccc1OCC(=O)Nc1c(Cl)ccc2nsnc12	-	.	-	.	?
CCc1cc(C(=O)NNC(=S)NCC2CCCO2)cs1 (centres undefined)	-	-	-	16µM	-
CSc1nc2ccc3nc(NC(=O)c4ccc(Cl)s4)sc3c2s1	-	-	-	-	-
COc1ccc(-c2nc3c(c(SC)n2)Cc2c(CO)cnc(C)c2O3)cc1	-	.	-	.	-
O=C(NC(=S)NCc1cccnc1)c1cc2ccccc2o1	-	-	-	13µM	-
COc1ccc(/C=C/C(=O)c2ccc(NC(=O)c3cccs3)cc2)cc1OC	?	-	?	2.5µM	?
O=C1/C(=C/c2c[nH]c3ccccc23)CCC/C1=C\c1c[nH]c2ccccc12	?	?	7.94µM[quencher]	11.2µM	-
O=C1NN(c2ccc(Br)cc2)C(=O)/C1=C\c1ccc(O)cc1O	.	-	.	-[1.91 µM]	.
CCOc1ccc(CN(C)C(=O)[C@H](C)NC(=O)c2ccco2)cc1OC	.	-	.	-	.
COc1ccc(Cl)cc1NC(=O)CCCS(=O)(=O)c1nc(-c2ccc(OC)c(OC)c2)cc(C(F)(F)F)n1	-	.	-	.	-
c1ccc2sc(Nc3nc4cc5c(cc4s3)OCO5)nc2c1	-	-	-	-	-
Cc1ccc2ncc(C(=O)c3ccc(C)c(C)c3)c(S(=O)(=O)c3ccccc3)c2c1	-	.	-	.	-
O=C(NC(=S)Nc1cccc(NC(=O)c2ccc(Cl)cc2Cl)c1)c1cccs1	-	11µM	-	20µM	?
CCOC(=O)c1c(C)oc2c1cc(O)c1ccccc12	?	-	-	-	?
Nc1ccc(S(=O)(=O)c2ccccc2)nc1	.	-	.	-	.
COc1ccc(C(=O)C(CN2CCOCC2)c2ccccc2)cc1F (centres undefined)	?	11µM	-	11µM	-
COc1cc(/C=C(\C#N)c2nc3ccccc3o2)ccc1O	7.94µM	-	?	-	?
CC(=O)Nc1ccc(NC2=C/C(=N/S(=O)(=O)c3cccs3)c3ccccc3C2=O)cc1	?	5µM	5µM[quencher]	7.1µM	?
CCn1cc(CNC(=O)c2ccc(OC3CCN(Cc4ccccn4)CC3)cc2)cn1	.	-	.	?	.
COc1ccc(CCNC(=S)Nc2ccc(C(C)C)cc2)cc1	.	?	?	2.51µM	-
SMILES	Tau fibril ThT	Gal4-VP16 FLuc	Tau fluor counter	RORgamma inh	Tau FP inhib
O=C(O)c1cccc(NC2=C(Cl)C(=O)c3ccccc3C2=O)c1	2.82µM	?	3.98µM[quencher]	11.2µM	25.1µM
CCCCC/C=C\C[C@@H]1O[C@H]1C(O)/C=C\C/C=C\CCCC(=O)O (some centres undefined)	-	-	-	-	-
COc1ccc(CN(C)S(=O)(=O)c2nnc(NC(=O)c3cccc(F)c3)s2)cc1	.	-	.	-	.
C(=C\c1ccco1)/c1nc2ccccc2[nH]1	-	-	-	-	-
O=C(Nc1nccs1)c1cc2c(s1)CCCCC2	-	7.94µM	-	-	-
COc1ccccc1CC(=N)N1C[C@@H]2C(=O)CCC(c3ccccc3)(c3ccccc3)[C@@H]2C1	?	-	-	-	-
CCCCNC(=S)NNC(=O)c1csc(CC)c1	-	?	-	?	-
CCCc1nc2ccccc2c(=O)n1/N=C/c1c(C)[nH]n(-c2ccc(C)cc2)c1=O	-	?	-	12.6µM	-
COc1ccc(/C=C/c2ccccc2)cc1C1C2C=CCCC2(C)C(=O)N1Cc1ccccc1 (centres undefined)	.	-	.	-	.
COC(=O)c1ccc(-c2nc3cc(Cl)c(N)cc3s2)cc1	?	-[0.365 µM]	-	5µM	-
COc1ccc(C(OCC(O)CN2CCC(O)CC2)c2ccc(OC)cc2)cc1 (centres undefined)	.	-	.	-	.
COc1cc([N+](=O)[O-])ccc1-c1ccc(C(=O)Nc2ccc(NC(C)=O)cc2)o1	5µM	-	?	-	-
S=C(NCCc1ccccc1)Nc1ccc(Cl)cc1Cl	-	15.8µM	?	3.98µM	-
COc1cc(/C=C(\C#N)C(=O)NC(C)C)ccc1OCc1ccc(C(=O)O)cc1	?	-	-	-	-
Cn1ccc(C(=O)N/N=C/c2c[nH]c3ccccc23)n1	.	-	.	-	.
CCNC(=S)NNC(=O)c1cc(-c2cccc(OC)c2)nc2ccccc12	-	13µM	-	2.2µM	-
Cc1ccoc1C(=O)NCCNc1ccc(Cl)cc1[N+](=O)[O-]	11µM	-	-	?	-
Cc1ccc(SCCC(=O)N/N=C/c2cccnc2)cc1	-	-	-	?	-
COc1ccc(OCC(=O)OCc2cc(=O)n3nc(C4CCCCC4)sc3n2)cc1	-	.	-	.	-
O=C(NCc1ccco1)C1CCCN1C(=O)Nc1ccc(Br)cc1 (centres undefined)	.	?	.	-	.
CCC(C)(C)C1CCC(=NNC(=S)Nc2ccccc2)CC1 (centres undefined)	?	?	?	11µM	-
CN(C)c1ccc(/C=C/c2nc3ccccc3c(=O)[nH]2)cc1	.	?	.	2µM	.
COc1ccc(NC(=O)c2ccc3c(=O)n(Cc4ccco4)c(=S)[nH]c3c2)c(OC)c1	?	-	-	?	-
O=C(N/N=C/c1cc(Br)ccc1O)c1cccc(N2CCCC2=O)c1	-	5.6µM	-	1µM	-
CCOc1ccc(NC(=S)NC23CC4CC(CC(C4)C2)C3)cc1	.	2.8µM	.	3.2µM	.
SMILES	Tau fibril ThT	Gal4-VP16 FLuc	Tau fluor counter	RORgamma inh	Tau FP inhib
COc1cccc(CNS(=O)(=O)c2ccc3c(c2)N(C)CCO3)c1	.	-	.	?	.
COc1cccc(-c2cc3c(=O)n(-c4ccccc4)c(=S)[nH]c3s2)c1	-	2.5µM	-	0.89µM	-
Cc1cccc(C(=O)Nc2nnc(-c3cccnc3)o2)c1	-	1.26µM	-	0.708µM	-
Cc1ccsc1-c1nc(-c2ccccc2)c(-c2ccccc2)[nH]1	-	?	-	4µM	-
O=C(COc1ccc(Cl)cc1)N(Cc1ccco1)c1ccccn1	-	.	-	.	-
COC(=O)c1c(C)nc2ccccc2c1C(=O)O	-	-	-	-	-
Cc1cc(C(=O)NNC(=S)NC(C)c2ccccc2)c2ccccc2n1 (centres undefined)	-	-	-	5µM	-
Cc1cc(Cl)ccc1NC(=S)NCCc1ccc(Cl)cc1	.	5.01µM	.	6.31µM	.
CCC(=O)Nc1ccccc1C(=O)OCC(=O)c1ccccc1	-	-	-	10µM	-
